Experiment [1] is described as follows: NCI Yeast Anticancer Drug Screen. Data for the rad50 strain (AID 155).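 Also: 0% = growth of vehicle-only cultures of the same strain.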 The note with it: S. cerevisiae rad50 strain growth inhibition, active compounds read high. In outline: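 Relative growth inhibition (compound vs vehicle) was measured in yeast with a defined repair-gene alteration.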
Experiment [2] in a line: NCI Yeast Anticancer Drug Screen. Data for the mec2-1 strain (AID 157). The settings on record: S. cerevisiae mec2-1 strain, active compounds read high. In outline: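 Readout is yeast growth inhibition, normalised to vehicle-treated controls, in the mec2-1 strain exposed to compound.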
A short description of experiment [3]: NCI Yeast Anticancer Drug Screen. Data for the sgs1 mgt1 strain (AID 161).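 Also: 0% = growth of cultures given vehicle only.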 The settings on record: S. cerevisiae sgs1 mgt1 strain, active compounds read high. In outline:
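Compounds are added to genetically altered yeast, and growth is compared with cultures given vehicle alone to give percent inhibition.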

A short description of experiment [4]: NCI Yeast Anticancer Drug Screen. Data for the cln2 rad14 strain (AID 165).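 Also: 0% = growth equal to vehicle treated cultures.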 The note with it: S. cerevisiae cln2 rad14 strain, active compounds read high. A digest of the protocol:
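Relative to vehicle controls, growth inhibition of compound-treated cln2 rad14 yeast was recorded.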

Experiment [5] in a line: NCI Yeast Anticancer Drug Screen. Data for the bub3 strain (AID 167). The settings on record: S. cerevisiae bub3 mutant strain, active compounds read high. In outline:
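Screening used yeast with an engineered genetic alteration affecting cell cycle control. Compound-exposed cultures were compared with vehicle cultures, and reduced growth was taken as inhibition.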

The nature of experiment [6]: NCI Yeast Anticancer Drug Screen. Data for the mlh1 rad18 strain (AID 175). The note with it: S. cerevisiae mlh1 rad18 strain growth inhibition, active compounds read high. A digest of the protocol: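 Test agents were incubated with a yeast strain of defined genotype (DNA damage repair defect). Inhibition of growth was derived by comparison with vehicle-exposed cultures.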

Setting [7] is: at 5.0 µM (retest, dose inferred, filed as 0.5).
Setting [8] is: at 50.0 µM (retest, dose inferred, filed as 5.0).

This is part of a sample that, as a whole, favours compounds with a hit. Of some 79,000 tested, about 15% had one in any assay. Unmarked numbers belong to inactive results. Activity calls are given as the source filed them. Rule as the data show it: active = growth inhibition above about 70%; inactive = the rest.

Regarding `CCCCCCCCCCC(NC(C)=O)(C(=O)OCC)C(=O)OCC`, the growth inhibition in experiment [1] (setting [7]) is -9%; in experiment [1] (setting [8]), 98% (active); in experiment [1] (at 50.0 µM), 97.5% (active); in experiment [2] (setting [7]), -3%; in experiment [2] (setting [8]), 99% (active); in experiment [2] (at 50.0 µM) it was 98% (active). For the same compound, the growth inhibition in experiment [3] (setting [7]) is -3%; in experiment [3] (setting [8]), 99% (active); in experiment [3] (at 50.0 µM), 67.3%; in experiment [4] (setting [7]), -5%; in experiment [4] (setting [8]), 99% (active); in experiment [4] (at 50.0 µM), 98.3% (active). Also, the growth inhibition in experiment [5] (setting [7]) is 0%; in experiment [5] (setting [8]), 98% (active); in experiment [5] (at 50.0 µM), 94.5% (active); in experiment [6] (setting [7]), 11%; in experiment [6] (setting [8]), 98% (active); in experiment [6] (at 50.0 µM), 82.8% (active).

Take `C=CC(=O)N1C/C(=C\c2ccc(F)cc2)C(=O)/C(=C/c2ccc(F)cc2)C1`: the growth inhibition in experiment [1] (setting [7]) was 21%; in experiment [1] (setting [8]), 75% (active); in experiment [1] (at 50.0 µM), 52%; in experiment [2] (setting [7]) it was 14%; in experiment [2] (setting [8]), 77% (active); in experiment [2] (at 50.0 µM) it was 26.1%. In addition, the growth inhibition in experiment [3] (setting [7]) is 14%; in experiment [3] (setting [8]), 88% (active); in experiment [3] (at 50.0 µM), 90.2% (active); in experiment [4] (setting [7]), 19%; in experiment [4] (setting [8]), 81% (active); in experiment [4] (at 50.0 µM) it was 78.5% (active). The growth inhibition was 21% in experiment [5] (setting [7]); 94% (active) in experiment [5] (setting [8]); 88.6% (active) in experiment [5] (at 50.0 µM); 18% in experiment [6] (setting [7]); 91% (active) in experiment [6] (setting [8]); 88.1% (active) in experiment [6] (at 50.0 µM).

As to `CC(C)(C)/C=N/NS(=O)(=O)c1ccccc1`, the growth inhibition in experiment [1] (setting [7]) is -114%; in experiment [1] (setting [8]) it was -146%; in experiment [1] (at 50.0 µM) it was -1%; in experiment [2] (setting [7]) it was -43%; in experiment [2] (setting [8]) it was -43%; in experiment [2] (at 50.0 µM) it was -7.35%. The growth inhibition is -44% in experiment [3] (setting [7]); -62% in experiment [3] (setting [8]); 2.5% in experiment [3] (at 50.0 µM); -50% in experiment [4] (setting [7]); -61% in experiment [4] (setting [8]); 40.5% in experiment [4] (at 50.0 µM). Further, the growth inhibition was -57% in experiment [5] (setting [7]); -67% in experiment [5] (setting [8]); -5.2% in experiment [5] (at 50.0 µM); -100% in experiment [6] (setting [7]); -108% in experiment [6] (setting [8]); 4.65% in experiment [6] (at 50.0 µM).

`Cc1ccc(Nc2nc3c(s2)C(=O)c2ccccc2C3=O)cc1`: the growth inhibition in experiment [1] (setting [7]) was 37%; in experiment [1] (setting [8]), 97% (active); in experiment [1] (at 50.0 µM), 98.2% (active); in experiment [2] (setting [7]), 61%; in experiment [2] (setting [8]), 98% (active); in experiment [2] (at 50.0 µM), 98.8% (active). The growth inhibition in experiment [3] (setting [7]) was 34%; in experiment [3] (setting [8]), 98% (active); in experiment [3] (at 50.0 µM), 98.7% (active); in experiment [4] (setting [7]), 3%; in experiment [4] (setting [8]), 96% (active); in experiment [4] (at 50.0 µM), 97.8% (active). Also, the growth inhibition in experiment [5] (setting [7]) is 91% (active); in experiment [5] (setting [8]), 97% (active); in experiment [5] (at 50.0 µM), 98.7% (active); in experiment [6] (setting [7]) it was 61%; in experiment [6] (setting [8]), 97% (active); in experiment [6] (at 50.0 µM) it was 97.7% (active).

As for `O=C(Nc1ccc(F)cc1)N1CCCCC1`, the growth inhibition in experiment [1] (setting [7]) is 41%; in experiment [1] (setting [8]) it was 43%; in experiment [1] (at 50.0 µM), 8.15%; in experiment [2] (setting [7]), 36%; in experiment [2] (setting [8]), 29%; in experiment [2] (at 50.0 µM), 47%. Moreover, the growth inhibition in experiment [3] (setting [7]) is 40%; in experiment [3] (setting [8]) it was 42%; in experiment [3] (at 50.0 µM) it was 36.9%; in experiment [4] (setting [7]), 29%; in experiment [4] (setting [8]), 31%; in experiment [4] (at 50.0 µM) it was 9.25%. The growth inhibition in experiment [5] (setting [7]) was 41%; in experiment [5] (setting [8]), 70% (active); in experiment [5] (at 50.0 µM) it was 17.3%; in experiment [6] (setting [7]), 43%; in experiment [6] (setting [8]), 39%; in experiment [6] (at 50.0 µM), 33.1%.

Regarding `CCC1=C(C)/C(=C/c2[nH]c(C(Br)Br)c(CC)c2C)N=C1C(Br)Br`, the growth inhibition in experiment [1] (setting [7]) was -1%; in experiment [1] (setting [8]) it was 98% (active); in experiment [1] (at 50.0 µM), 30.6%; in experiment [2] (setting [7]), -6%; in experiment [2] (setting [8]), 99% (active); in experiment [2] (at 50.0 µM), 45.1%. Moreover, the growth inhibition in experiment [3] (setting [7]) is 2%; in experiment [3] (setting [8]), 99% (active); in experiment [3] (at 50.0 µM), 26%; in experiment [4] (setting [7]) it was -6%; in experiment [4] (setting [8]), 97% (active); in experiment [4] (at 50.0 µM), 75.2% (active). Moreover, the growth inhibition is 0% in experiment [5] (setting [7]); 93% (active) in experiment [5] (setting [8]); 49.3% in experiment [5] (at 50.0 µM); 0% in experiment [6] (setting [7]); 98% (active) in experiment [6] (setting [8]); 45.6% in experiment [6] (at 50.0 µM).

With `CCOc1ccc(N=Nc2c(C)nn(C(=S)SC)c2OCC)cc1`, the growth inhibition is 10% in experiment [1] (setting [7]); 54% in experiment [1] (setting [8]); 99.3% (active) in experiment [1] (at 50.0 µM); -7% in experiment [2] (setting [7]); 61% in experiment [2] (setting [8]); 99.7% (active) in experiment [2] (at 50.0 µM). Further, the growth inhibition in experiment [3] (setting [7]) was 4%; in experiment [3] (setting [8]), 74% (active); in experiment [3] (at 50.0 µM), 99.2% (active); in experiment [4] (setting [7]), -13%; in experiment [4] (setting [8]) it was 27%; in experiment [4] (at 50.0 µM) it was 99.5% (active). Further, the growth inhibition in experiment [5] (setting [7]) is -17%; in experiment [5] (setting [8]) it was 72% (active); in experiment [5] (at 50.0 µM), 99.3% (active); in experiment [6] (setting [7]) it was -24%; in experiment [6] (setting [8]) it was 73% (active); in experiment [6] (at 50.0 µM) it was 99.5% (active).

In the case of `Cc1cc2c(C(C)C)c(O)c(O)c3coc(/c1=c1/c(C)cc4c(C(C)C)c(=O)c(=O)c5coc1c45)c32`, the growth inhibition in experiment [1] (setting [7]) was -1%; in experiment [1] (setting [8]), 97% (active); in experiment [1] (at 50.0 µM) it was 98.9% (active); in experiment [2] (setting [7]), 23%; in experiment [2] (setting [8]), 99% (active); in experiment [2] (at 50.0 µM), 99.2% (active). For the same compound, the growth inhibition in experiment [3] (setting [7]) is 25%; in experiment [3] (setting [8]) it was 99% (active); in experiment [3] (at 50.0 µM), 99% (active); in experiment [4] (setting [7]), -25%; in experiment [4] (setting [8]), 98% (active); in experiment [4] (at 50.0 µM), 98.8% (active). For the same compound, the growth inhibition in experiment [5] (setting [7]) was -3%; in experiment [5] (setting [8]), 97% (active); in experiment [5] (at 50.0 µM) it was 98.5% (active); in experiment [6] (setting [7]) it was 29%; in experiment [6] (setting [8]), 98% (active); in experiment [6] (at 50.0 µM), 99.2% (active).

With `CCCCCCCCCc1cc(=O)[nH]c(=S)[nH]1`, the growth inhibition in experiment [1] (setting [7]) is 17%; in experiment [1] (setting [8]) it was 74% (active); in experiment [1] (at 50.0 µM), 85.1% (active); in experiment [2] (setting [7]) it was 6%; in experiment [2] (setting [8]), 72% (active); in experiment [2] (at 50.0 µM), 77.7% (active). In addition, the growth inhibition in experiment [3] (setting [7]) was 25%; in experiment [3] (setting [8]) it was 65%; in experiment [3] (at 50.0 µM), 79.3% (active); in experiment [4] (setting [7]), -13%; in experiment [4] (setting [8]), 58%; in experiment [4] (at 50.0 µM), 50.5%. Moreover, the growth inhibition in experiment [5] (setting [7]) is 8%; in experiment [5] (setting [8]) it was 77% (active); in experiment [5] (at 50.0 µM), 85.9% (active); in experiment [6] (setting [7]), 20%; in experiment [6] (setting [8]) it was 84% (active); in experiment [6] (at 50.0 µM) it was 86.8% (active).

Regarding `N=C(N)c1ccc(SCCCCCSc2ccc(C(=N)N)cc2)cc1`, the growth inhibition in experiment [1] (setting [7]) is 21%; in experiment [1] (setting [8]), 56%; in experiment [1] (at 50.0 µM), 57.2%; in experiment [2] (setting [7]), 17%; in experiment [2] (setting [8]), 61%; in experiment [2] (at 50.0 µM), 74% (active). For the same compound, the growth inhibition in experiment [3] (setting [7]) was 24%; in experiment [3] (setting [8]), 86% (active); in experiment [3] (at 50.0 µM), 76% (active); in experiment [4] (setting [7]), 22%; in experiment [4] (setting [8]), 57%; in experiment [4] (at 50.0 µM), 44.6%. The growth inhibition in experiment [5] (setting [7]) was 23%; in experiment [5] (setting [8]) it was 83% (active); in experiment [5] (at 50.0 µM), 63.4%; in experiment [6] (setting [7]) it was 25%; in experiment [6] (setting [8]) it was 87% (active); in experiment [6] (at 50.0 µM) it was 72.3% (active).
